Measured values taken from PubChem BioAssay (NCI).
About 83,000 compounds went through this panel and 20% of them were active in at least one assay; those are over-represented in the sample as a whole.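 The test compound was applied at a single concentration to cells in 96-well plates for 48 hours, and percent growth was recorded.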

What was measured:
Test in all cases: NCI-60 one-dose screen, 48 h (100 = growth as untreated, 0 = no growth, -100 = all killed)
Conditions in all cases: 10 µM; active = growth percent below 10; inactive = the rest
[1] = test system: NCI-H23 lung
[2] = test system: NCI-H226 lung
[3] = test system: NCI-H322M lung
[4] = test system: NCI-H460 lung
[5] = test system: HOP-92 NSCLC
[6] = test system: NCI-H522 lung
[7] = test system: 786-0 renal
[8] = test system: COLO 205 colon
[9] = test system: DU-145 prostate
[10] = test system: K-562 leukemia
[11] = test system: MALME-3M melanoma
[12] = test system: MDA-MB-231 breast
[13] = test system: RXF 393 renal
[14] = test system: SF-268 CNS
[15] = test system: SF-295 CNS
[16] = test system: SF-539 CNS
[17] = test system: M14 melanoma
[18] = test system: A549/ATCC NSCLC
[19] = test system: UACC-257 melanoma
[20] = test system: HOP-62 NSCLC

Measured: growth

O=C(O)CCC(NC(=O)OCc1ccccc1)C(=O)O (stereo unspecified)
inactive: [1] 101% | [2] 98.8% | [3] 98.6% | [4] 111% | [5] 95.9% | [6] 99.6% | [7] 104% | [8] 113% | [9] 98.7% | [10] 96.6% | [11] 96.9% | [12] 97% | [13] 109% | [14] 100% | [15] 102% | [16] 111% | [17] 103%

CCOC(=O)C(O)C(O)C(=O)OCC (stereo unspecified)
inactive: [1] 100% | [2] 106% | [3] 102% | [4] 103% | [5] 94.1% | [6] 101% | [18] 104% | [7] 105% | [9] 106% | [10] 102% | [11] 106% | [12] 110% | [13] 125% | [14] 102% | [15] 104% | [16] 109% | [19] 106% | [17] 104%

N#CC1(Nc2ccc3c4c(cccc24)CC3)CCCCC1
inactive: [1] 93.5% | [2] 81.8% | [3] 85.1% | [20] 92.9% | [6] 63.3% | [18] 95% | [7] 106% | [9] 103% | [10] 89.7% | [11] 93.1% | [12] 99.8% | [13] 89.8% | [14] 97% | [15] 98.8% | [16] 108% | [19] 92.9% | [17] 113%

Cc1c(C(=O)O)c(=O)n(-c2ccccc2)n1C
inactive: [1] 92% | [2] 103% | [3] 122% | [20] 96.7% | [6] 104% | [18] 108% | [7] 113% | [8] 110% | [9] 118% | [10] 108% | [11] 163% | [12] 118% | [13] 119% | [14] 119% | [15] 91.4% | [16] 119% | [19] 93.8% | [17] 104%

c1ccc2c(c1)Sc1ccccc1S2
inactive: [1] 99% | [2] 95.9% | [3] 92.5% | [4] 101% | [5] 81.8% | [6] 98.6% | [18] 94.2% | [7] 94.9% | [8] 111% | [9] 108% | [10] 103% | [11] 101% | [12] 94.1% | [13] 99.5% | [14] 109% | [15] 101% | [16] 106% | [19] 99.9% | [17] 103%

O=C(O)[C@@H]1[C@H]2C[C@H]3c4[nH]c5ccccc5c4CCN3C[C@@H]2CC[C@@H]1O
inactive: [1] 102% | [2] 103% | [3] 110% | [4] 121% | [5] 109% | [6] 18.2% | [18] 101% | [7] 76% | [8] 123% | [9] 106% | [10] 129% | [11] 66.1% | [12] 108% | [13] 111% | [14] 107% | [15] 99.2% | [16] 108% | [19] 105% | [17] 91.5%

Cc1cccc([N+](=O)[O-])c1Cl
inactive: [1] 96.4% | [2] 98.2% | [3] 105% | [20] 103% | [6] 116% | [18] 104% | [7] 102% | [8] 109% | [9] 105% | [10] 119% | [11] 109% | [12] 113% | [13] 103% | [14] 101% | [15] 104% | [16] 105% | [19] 105% | [17] 106%

COc1cccc(O)c1O
inactive: [1] 56.3% | [2] 101% | [3] 98.6% | [4] 103% | [5] 93.7% | [6] 79% | [18] 101% | [7] 88.1% | [9] 27% | [10] 78.4% | [11] 67% | [12] 85.5% | [13] 72.7% | [15] 104% | [16] 20.6% | [19] 72.3% | [17] 44.6%

NC(=S)CN1CCOCC1
inactive: [1] 106% | [2] 114% | [3] 91.6% | [20] 118% | [6] 97.9% | [18] 110% | [8] 118% | [9] 107% | [10] 97.7% | [11] 110% | [12] 106% | [13] 115% | [14] 102% | [15] 131% | [16] 111% | [19] 117% | [17] 120%

NC(=O)c1ccc(N=C(N)N=C(N)N)cc1
inactive: [1] 102% | [2] 84.1% | [3] 90.6% | [20] 87.2% | [6] 103% | [7] 96.4% | [8] 115% | [9] 107% | [10] 97.6% | [11] 93.1% | [12] 106% | [13] 89.6% | [14] 94.7% | [15] 96.8% | [16] 96.8% | [17] 110%
